Measurements reported in article PMC4336329 (PLoS ONE, 2015).
The campaign covered roughly 310,000 compounds. About 14,000 (4.5%) showed an effect of 50% or more. The effect is printed as a negative number. The list comes from a sample in which strong results are over-represented; it also holds similar structures and randomly drawn compounds.

target: human ether-à-go-go-related gene (hERG) potassium channel (human, UniProt Q12809); assay: primary screen, population patch clamp on CHO cells stably expressing hERG; higher = less effect of the substance
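Also: peak tail current of the secondary pulse compared with the same well before compound.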

human ether-à-go-go-related gene (hERG) potassium channel, sequence (Q12809 whole entry, looked up): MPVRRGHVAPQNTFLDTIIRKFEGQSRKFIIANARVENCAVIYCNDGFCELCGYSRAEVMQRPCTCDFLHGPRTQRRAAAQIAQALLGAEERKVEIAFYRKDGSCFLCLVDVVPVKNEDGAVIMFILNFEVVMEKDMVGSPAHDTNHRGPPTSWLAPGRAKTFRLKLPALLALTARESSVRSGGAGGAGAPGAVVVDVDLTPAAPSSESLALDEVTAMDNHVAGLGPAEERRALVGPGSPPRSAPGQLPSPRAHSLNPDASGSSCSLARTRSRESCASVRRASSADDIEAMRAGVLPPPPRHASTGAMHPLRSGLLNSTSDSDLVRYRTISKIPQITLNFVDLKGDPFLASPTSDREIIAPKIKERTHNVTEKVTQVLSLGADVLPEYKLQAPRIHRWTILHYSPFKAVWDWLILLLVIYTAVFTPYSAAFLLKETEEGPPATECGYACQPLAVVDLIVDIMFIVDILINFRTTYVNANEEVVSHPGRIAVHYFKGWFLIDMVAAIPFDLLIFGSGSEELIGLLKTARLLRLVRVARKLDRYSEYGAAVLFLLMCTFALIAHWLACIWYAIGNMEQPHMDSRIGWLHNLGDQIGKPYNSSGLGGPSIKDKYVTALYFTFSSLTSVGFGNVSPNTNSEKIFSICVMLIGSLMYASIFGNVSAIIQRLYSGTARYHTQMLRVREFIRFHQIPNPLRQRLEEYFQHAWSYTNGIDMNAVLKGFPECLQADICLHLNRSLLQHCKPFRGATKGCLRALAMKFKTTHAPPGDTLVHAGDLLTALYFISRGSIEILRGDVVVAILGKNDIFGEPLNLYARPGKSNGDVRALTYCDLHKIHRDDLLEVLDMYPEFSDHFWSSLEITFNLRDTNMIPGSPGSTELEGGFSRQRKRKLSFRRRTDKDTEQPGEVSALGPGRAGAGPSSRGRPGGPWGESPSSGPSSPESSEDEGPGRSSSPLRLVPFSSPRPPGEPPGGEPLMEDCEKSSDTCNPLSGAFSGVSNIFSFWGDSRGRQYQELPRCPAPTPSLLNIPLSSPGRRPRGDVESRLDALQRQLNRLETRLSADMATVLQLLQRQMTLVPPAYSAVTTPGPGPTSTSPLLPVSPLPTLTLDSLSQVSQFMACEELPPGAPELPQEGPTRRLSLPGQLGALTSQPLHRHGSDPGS

Compound | hERG current change (%, negative = inhibition) at 10uM [%]
CN(C)CCn1c2c(c(SCC(=O)N3CCc4ccccc43)nc1=O)CCCC2 | -44.7
CCOC(=O)C1=C(c2ccccc2)NC(=S)NC1c1ccc(Cl)cc1 (stereo not shown) | 0.162
COc1cccc(/C=N/NC(=O)CN(C2=NS(=O)(=O)c3ccccc32)c2ccccc2)c1 | 0.919
COc1ccccc1OCc1ccc(C(=O)NC(C)(C)C)o1 | 2.29
O=C(C1CCC1)N1CCN(S(=O)(=O)c2ccc(Br)cc2Cl)CC1 | -21.8
CC(C)N1CCC(N2CCN(Cc3cnc(-c4ccccc4)s3)CC2CCO)CC1 (stereo not shown) | -15.6
O=C(CN1C(=O)S/C(=C\c2cccc(Cl)c2)C1=O)NC1C=CS(=O)(=O)C1 (stereo not shown) | 18.1
CCNC(=O)CN(c1ccc(C)cc1)S(=O)(=O)c1ccc(SC)cc1 | -19
O=C(NCC1CCCO1)C(c1ccc(F)cc1)N(Cc1ccc(F)cc1)C(=O)Cn1nnc(-c2cccs2)n1 (stereo not shown) | -10.9
O=C(CCc1nnc2ccc(NCCCN3CCCC3=O)nn12)NCc1ccccc1Cl | -1.05
CCc1ccccc1NC(=S)N1CCC(C(=O)c2ccc(F)cc2)CC1 | -63
COc1ccc(C(=O)NCC(=O)OCC(=O)c2ccc3c(c2)NC(=O)CO3)cc1 | -65.1
Cc1ccc(S(=O)(=O)NCC(=O)N(CC(=O)NCC2CCCO2)Cc2ccc(Cl)cc2)cc1 (stereo not shown) | -11
C/C(=C\c1ccccc1)CN1CCN(c2ccccc2)CC1 | -3.31
CC(NC(=O)/C=C/c1cnc2ccccc2n1)C12CC3CC(CC(C3)C1)C2 (stereo not shown) | -10.1
CCCN(CCC)Cc1c(C(=O)OCC)nnn1-c1nonc1N | -12.7
Cc1cc(-c2nn(C)c(=O)c3ccccc23)cc(C)c1O | 0.868
CSCC(C)N1CCC(n2nccc2NC(=O)CCCc2ccccc2)CC1 (stereo not shown) | -47.5
COC(=O)COc1ccc2c(=O)c(-c3ccccc3OC)coc2c1 | 10.2
[Br-].c1ccc(-c2cn(-c3ccccc3)c3[n+]2CCCS3)cc1 | -3.51
O=S(=O)(Nc1nnc(-c2ccccc2)s1)c1ccc(Cl)cc1 | 0.769
CCOc1ccc(S(=O)(=O)N2CCOCC2)cc1NC(=O)CN1C(=O)NC(C)(c2ccccc2)C1=O (stereo not shown) | -52.6
O=C(NCc1cccs1)C1CCN(S(=O)(=O)c2cccc3nsnc23)CC1 | -13.1
CCN(Cc1nc2ccccc2c(=O)[nH]1)Cc1cc(=O)oc2cc(OC)ccc12 | -51.1
COc1ccc(NS(=O)(=O)c2cccc(Cl)c2)cc1S(=O)(=O)N1CCCCC1 | 7.81

Compound | hERG current change (%, negative = inhibition) at 10uM [%]
COc1ccc2[nH]cc(CCNC(=O)Cc3ccc(Cl)cc3)c2c1 | 2.05
O=C(c1ccc(NS(=O)(=O)c2ccccc2)cc1)N1CCN(Cc2ccc3c(c2)OCO3)CC1 | -63.8
Cc1ccc(NC(=O)CCS(=O)(=O)c2cc3c(cc2Cl)NC(=O)CO3)cc1 | -17.4
Cc1cc(Cl)c(OCCCSc2nc(C)cc(=O)[nH]2)c(Br)c1 | -10.3
Cc1cc(C)c(C#N)c(Nc2ccc3c(c2)OCCO3)n1 | 5.17
Cn1c(=O)c2c(nc(CN3CCN(C(=O)c4ccco4)CC3)n2Cc2ccc(F)cc2)n(C)c1=O | -44.8
Cc1onc(-c2c(F)cccc2Cl)c1C(=O)OCC(=O)NCc1ccco1 | 5.77
CC(C)(C)c1ccc(CCC(CC(=O)O)CC(=O)O)cc1 | -11.9
Cc1c(C(=O)NCCN2CCOCC2)oc2ccc(Br)cc12 | -15
O=C1c2ccccc2C(=O)C12OC2c1cccc2ccccc12 (stereo not shown) | -69.2
O=C(O)c1ccc(NC(=O)c2cccs2)cc1 | 10.1
CC1CCC2(CC1)NC(=O)N(CC(=O)NCc1cccs1)C2=O (stereo not shown) | 1.95
O=C(Nc1cccc(Cl)c1)c1ccc(-n2cncn2)c([N+](=O)[O-])c1 | -35
CC(C)OC(=O)c1cc(NC(=O)C2C3C=CC(O3)C2C(=O)O)cc(C(=O)OC(C)C)c1 (stereo not shown) | -1.28
CCOC(=O)C1=C(COC(=O)c2cccc(N(C)C)c2)NC(=O)NC1C (stereo not shown) | 2.49
O=C(c1ccccc1)N1CCCC(c2nc3c(nnn3Cc3ccccc3)c(=O)[nH]2)C1 (stereo not shown) | -3.63
Cc1cccc(N(Cc2ccccc2)C(=O)c2ccc(F)c(S(=O)(=O)N3CCOCC3)c2)c1 | -50.5
C=C(C)c1cccc(C(C)(C)NC(=O)NC2CN3CCC2CC3)c1 (stereo not shown) | 1.14
CN(C(=S)NC(=O)c1ccccc1)c1c(N)n(Cc2ccccc2)c(=O)[nH]c1=O | 0.51
C=CCc1ccc(OCC(O)CN2CCN(Cc3ccccc3)CC2)c(OC)c1.Cl (stereo not shown) | -77
O=C(O)C(=O)O.O=C(c1cccs1)N1CCN(Cc2ccncc2)CC1 | -5.94
Cn1c(CN2CCN(C(=O)c3ccco3)CC2)nc2cc([N+](=O)[O-])ccc21 | -60
CCN(CC)c1ncnnc1-c1ccccc1 | 15.9
CCOC(=O)N1CCN(CC(O)COC2CC(C)CCC2C(C)C)CC1.Cl (stereo not shown) | -33.1
